Here are results for 25 compounds from PubChem BioAssay AID2012 (Sanford-Burnham Center for Chemical Genomics, 2009).

The test has as its target Eukaryotic translation initiation factor 4H (Homo sapiens) (UniProt Q15056). The test can be described thus: eIF4H binding inhibition – biochemical, uHTS, fluorescence polarization, translation initiation inhibitor project, primary screen (AID 2012).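 Note: calls also rest on retests at 20 µM and on dose response follow-up.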 The conditions noted are these: eIF4H fluorescence polarization binding assay, stronger effect = higher value.

As a reminder, the inhibition is the change of the read-out against control, counted positive when it falls.

In all, about 290,000 compounds went through this assay and about 2,700 (0.93%) were called active. The rule behind the calls is not given here. What follows is part of a selection rich in actives, with near analogues and random picks from the rest.

As for `O=C(Nc1ccc(Cl)cc1)c1cccc(OC(=S)N2CCOCC2)c1`, the inhibition (at 35 µM) is -8.8% (inactive). As for `O=C(O)CCC(=O)Nc1ccc(OCC2CCCO2)cc1` (stereo unspecified), the inhibition (at 35 µM) was 2.6% (inactive). On to `Cc1ccc(C(C)C)cc1OCC(=O)Nc1ccccc1N1CCCC1`, for which the inhibition (at 35 µM) was -15.8% (inactive). On to `CN(Cc1ccccc1)CC(O)COc1ccc(CNCc2cc3ccccc3s2)cc1` (stereo unspecified), for which the inhibition (at 35 µM) was -2% (inactive). With `Cc1c(C(C)(C)O)[nH]c2ccc(C#N)cc12`, the inhibition (at 35 µM) is 2.9% (inactive). For the compound `O=C(c1ccc(CS(=O)(=O)c2ccccc2)o1)N1CCN(c2ccccc2)CC1`, the inhibition (at 35 µM) was 93.4% (active) and the inhibition (confirmation average, at 20 µM) amounted to 73.1%. For `O=C(O)C1CCCCC1C(=O)N1CCN(S(=O)(=O)c2ccc(F)cc2)CC1` (stereo unspecified), the inhibition (at 35 µM) was -6.9% (inactive). With `Oc1ccc(-c2cccc(-c3ccc(O)cc3)c2)cc1`, the inhibition (at 35 µM) is 2% (inactive). Take `COc1cccc(CNS(=O)(=O)c2csc(C(N)=O)c2)c1`: for the setting “at 35 µM”, the inhibition is 5.7% (inactive). With `Cc1cc(C)c(C(N)=O)c(Cl)n1`, the inhibition reads like this: (at 35 µM) 19.4% (active); (confirmation average, at 20 µM) 93.1%. The corresponding values for `O=C(Cn1cnc2ccccc21)N/N=C/c1ccco1` are 69.8% (inactive) and 2.9%. For the compound `CC(=O)NC(Cc1ccc(F)c(F)c1)C(=O)NC1CCN(C(=O)c2ccc(C)cc2)CC1` (stereo unspecified), the inhibition (at 35 µM) was -14.2% (inactive). Regarding `Cc1ccc(NC(=O)c2cccnc2C(=O)Nc2ccc(C)cc2)cc1`, the inhibition is, setting by setting: (at 35 µM) 4% (active); (confirmation average, at 20 µM) 65.7%. Consider `COCCCNC(=O)Cc1ccc(-n2c(C)nc3cccnc32)cc1`, for which the inhibition is 63.6% (inactive) (at 35 µM) and 13.7% (confirmation average, at 20 µM). `O=C(NCc1ccccn1)c1ccc2nc(-c3ccco3)c(-c3ccco3)nc2c1`: under “at 35 µM”, the inhibition was 97% (active). On to `CN1CCN(C(=O)c2ccc(NS(=O)(=O)c3ccccc3)cc2)CC1`, for which the inhibition (at 35 µM) was -6.4% (inactive). With `COc1ccc(S(=O)(=O)Nc2ccc(F)cc2)c(C)c1C`, where the note is “at 35 µM”, the inhibition is 7.4% (inactive). Take `N#Cc1ccccc1CN1C(=O)S/C(=C/c2cccn2-c2cccc(C(=O)O)c2)C1=O`: the inhibition is 81.6% (active) (at 35 µM) and 74.8% (confirmation average, at 20 µM). `O=C(N/N=C/c1cccc([N+](=O)[O-])c1)c1ccncc1`: the inhibition (at 35 µM) was 0.8% (inactive).

For the compound `Cc1nc2ccccc2c(=O)n1Cc1ccc([N+](=O)[O-])cc1`, the inhibition (at 35 µM) was -6.2% (inactive). For the compound `O=C(/C=C/c1ccco1)NC(=S)N1CCCCC1`, the inhibition (at 35 µM) is 5.7% (inactive). The same measure, in the same setting: with `Cc1cc2ccccc2n1CCNC(=O)COc1ccc2ccccc2c1` the figure was 21% (inactive); with `CCOC(=O)N1CCN(C(=O)COc2ccc(Br)cc2)CC1`, 5.2% (inactive). As to `CC(=O)Nc1ccc(/C=N/Nc2ccc(C(=O)c3c(C)cc4ccccn34)cc2[N+](=O)[O-])cc1`, where the note is “at 35 µM”, the inhibition was 8.5% (inactive).

Turning to `COc1ccc(Cc2nnc(NC(=O)c3ccc(OC)cc3OC)s2)cc1`, the inhibition (at 35 µM) was 4.9% (inactive).
